Screens (PubChem)
Hits are enriched below; roughly 12% of the tested compounds scored in any of these assays.
SARS PLP yeast: qHTS of Yeast-based Assay for SARS-CoV PLP; S. cerevisiae expressing SARS-CoV PLpro, growth rescue; Potency, µM (doses to about 32.9 µM), usual class: activators; hit rate 0.19% among 330,000; further: nearly all actives have a fitted effect of over 55% in size
Shiga inhibitor: A qHTS for Small Molecule Inhibitors of Shiga Toxin; Vero cells, Shiga toxin protein synthesis inhibition reporter; inhibition, % at 38.7 µM; hit rate 9.2% among 290,000; AID 2315, 2010; in the data active means inhibition mostly above about 28%, no sharp cut-off; inactive means mostly below about 43%
Cycloheximide cs: Cycloheximide Counterscreen for Small Molecule Inhibitors of Shiga Toxin. hit rate 12% among 300,000. max response, %. cell reporter, cycloheximide protein synthesis inhibition counterscreen; in the data active means max response mostly above about 13%, no sharp cut-off; inactive means mostly below about 14%; further: read at 38.3 µM for the half of the compounds with a filed dose
NS1 inh: qHTS Assay for Inhibitors of Influenza NS1 Protein Function. Potency, µM (doses to about 46.1 µM). hit rate 0.4% among 270,000; further: actives are rising curves; nearly all actives have a fitted effect of over 50% in size
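OD600 was taken as the measure of yeast growth restored by compound in an NS1-expressing S. cerevisiae strain. Cells had been washed out of glucose medium and diluted 1:100 into galactose -URA medium, pH 6.0.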
A number is an active result; – = inactive; ? = inconclusive; · = no result shown; + = active, no number. Unless noted, the call rests on the fitted dose curve.

SMILES	SARS PLP yeast	Shiga inhibitor	Cycloheximide cs	NS1 inh
O=[N+]([O-])c1ccc(N2CCc3ccccc3C2)cc1	–	·	26	–
COc1ccc(OC)c(NC(=O)C(C)Oc2ccc(Br)cc2)c1 (configuration not stated)	–	–	–	–
O=C(Nc1ccccc1-c1nnc(SCc2ccc(Cl)cc2Cl)o1)c1ccccc1	–	–	–	–
Cn1c(=O)oc2cc(S(=O)(=O)N3CCCC(C(=O)N4CC=C(c5ccccc5)CC4)C3)ccc21 (configuration not stated)	–	–	–	10µM
CCOc1ccc(NC(=O)CN(C)C(=O)CCCOc2ccc(Cl)c(C)c2)cc1OCC	·	–	–	–
Cc1ccc(C(=O)NCc2ccc3c(c2)CCO3)cc1C	–	57	22	–
COn1c(=O)c(-c2ccc(F)cc2)[n+]([O-])c2ccccc21	–	–	–	–
CC(CNC(=O)c1cc(Cl)ccc1[N+](=O)[O-])NC(=O)c1cc(Cl)ccc1[N+](=O)[O-] (configuration not stated)	–	–	–	–
O=C(/C=C/c1ccc2c(c1)OCCCO2)c1ccccc1O	–	171	78	–
CC(C)(C)OC(=O)N1CCN(C(=O)Nc2ccc3c(c2)OCCO3)CC1	–	–	24	·
CN1CCN(C(=O)C2=C[C@H](c3ccccc3)C[C@H](OCc3ccc(CO)cc3)O2)CC1	–	–	7.5	–
O=C(COC(=O)C1CCN(S(=O)(=O)c2cccs2)CC1)NCc1ccc(F)cc1	–	–	–	–
COc1ccc(/C=C/C(=O)c2ccc(C)c([N+](=O)[O-])c2)cc1O	–	79	46	–
Cc1cc(CNC(=O)CCc2nnc(CCCCc3ccccc3)o2)nn1C	–	–	–	–
COCC(=O)N(Cc1cc2ccc(C)cc2[nH]c1=O)c1cccc(C)c1	–	–	–	–
Cc1ccc2c(COC(=O)c3cnc(C)cn3)cc(=O)oc2c1	–	–	–	–
COc1ccc(CCNC(=O)CCCOc2ccc(Cl)cc2)cc1OC	–	–	–	–
O=Nc1ccc(NOC(=O)c2ccccc2)cc1	–	47	44	–
O=C(Nc1nc2ccc(Cl)cc2s1)c1ccc(Br)o1	–	87	34	–
Cc1ccc(C(=O)NC(C)C2CC3CCC2C3)c(C)c1 (configuration not stated)	–	90.0	–	–
O=C(O)c1cc(N/N=C/c2ccc(-c3ccccc3)cc2)ccc1Cl	–	132	100	–
Cc1ccc(Cl)c(OCC(=O)Nc2cc(S(=O)(=O)N3CCOCC3)ccc2N2CCCC2)c1	–	–	–	–
COc1ccc(CCNC(=O)c2c(O)c3ccccc3[nH]c2=O)cc1	–	–	–	–
O=C(CSCc1ccc(F)cc1)NCc1ccco1	–	–	21.3	–
COc1cccc2oc(SC)cc(=O)c12	·	+	–	·
SMILES	SARS PLP yeast	Shiga inhibitor	Cycloheximide cs	NS1 inh
CN(C)S(=O)(=O)c1ccc(NC(=O)N2CCN(c3ccccc3)CC2)cc1	–	–	–	–
Cc1onc(-c2ccccc2Cl)c1C(=O)Nc1nnc(C(C)C)s1	–	–	–	–
CC(=O)c1c(C)[nH]c(C(=O)OCc2ccc(Br)cc2)c1C	–	69.1	44.5	–
COc1cccc(/C=N/NC(=O)C(=O)N2CCCCCC2)c1O	–	–	21.0	–
CCC(=O)c1ccc(OCC(O)Cn2nc(C)cc2C)cc1 (configuration not stated)	–	–	–	–
Cc1cc(C(=O)CSc2nnnn2-c2ccccc2)c(C)n1CCc1ccccc1	–	–	–	–
O=C(Nc1ccccc1)C(=O)Nc1cccnc1	–	52.7	31.6	–
O=C(CSc1nc2ncccc2[nH]1)c1cccc([N+](=O)[O-])c1	–	–	19.1	?
NC(N)=NC1=NC(=O)C(Cc2ccccc2Cl)S1 (configuration not stated)	–	–	–	–
CC(=O)c1ccc(N2Cc3ccccc3/C2=N\C(=O)Nc2ccc(Cl)cc2)cc1	–	33.0	43.2	?
COc1ccc(C(=O)/C=C/c2ccc(N(C)C)cc2)c(OC)c1	–	–	26.0	–
N#C/C(=C\c1cccc(O)c1)C(=O)Nc1ccc2c(c1)OCCO2	–	82.5	60.2	–
COc1cccc(C2=NN(C(C)=O)C(c3cccs3)C2)c1 (configuration not stated)	–	–	21	–
CCc1ccc(NC(=O)NCc2ccc3c(c2)OCO3)cc1	–	–	–	–
CC(=O)N1N=C(c2ccccc2)CC1c1cccs1 (configuration not stated)	–	–	–	–
CCCc1c(C(=O)Nc2ccc(F)cc2F)cnn1-c1ccccc1	–	–	16.9	–
COc1c(C)cccc1C(=O)Nc1ccc(N2CCN(S(C)(=O)=O)CC2)cc1	–	95.8	35.3	–
Fc1ccccc1OCCSc1nnnn1-c1ccccc1	–	84	47	–
O=C(CC1CCS(=O)(=O)C1)NC1CCCCC1 (configuration not stated)	–	–	–	–
CCN(CC(=O)Nc1ccc2c(c1)OCCO2)C(=O)/C=C/c1ccc(F)cc1	–	–	–	·
CCCCC(=O)Nc1ccccc1C(=O)OCC(=O)c1ccc2c(c1)OCCO2	?	+	38	–
CCCNC(=O)N1CCC(n2nccc2NC(=O)CCOc2ccccc2)CC1	–	–	–	–
CN(O)/C=C/C(=O)c1ccc(Br)cc1	–	–	–	·
Cc1cccc(-c2nnc(SCC(=O)N3CCOCC3)o2)c1	–	70.5	20.7	–
Cc1nn(CCCC(=O)NCCc2ccccc2)c(=O)c2nccn12	–	15.3	–	–
SMILES	SARS PLP yeast	Shiga inhibitor	Cycloheximide cs	NS1 inh
CC12CCC(C(=O)Nc3ccncc3)(CC1O)C2(C)C (configuration not stated)	–	–	–	–
CCOC(=O)c1c(NC(=O)C2CCCO2)sc2c1CCC2 (configuration not stated)	·	–	–	–
COc1ccc(Cc2c(O)nc(SC)n(C(C)=O)c2=O)cc1	–	–	–	–
CC1CN(C(=O)CN2C(=O)c3ccccc3S2(=O)=O)CC(C)O1 (configuration not stated)	–	–	–	–
Clc1ccccc1OCCCOc1cccc2cccnc12	–	·	37.4	–
CC(=O)Nc1ccc(Nc2ncnc3c2cnn3-c2ccc(C)cc2C)cc1	–	–	–	–
O=C(N/C(=C\c1ccc(F)cc1)C(=O)N1CCOCC1)c1ccccc1	–	–	–	–
COC(=O)Cn1ncn2c(cc3oc(C)cc32)c1=O	–	76.2	40.2	–
CCCC(=O)Nc1cc(C)c(NC(=O)c2ccccn2)cn1	–	85.8	28.1	–
O=C(COc1ccc([N+](=O)[O-])cc1Cl)NCC1CCCO1 (configuration not stated)	–	46.5	15.9	·
Cc1ccc(C(=O)Nc2nc(=O)n(C)s2)cc1	–	72.8	35.5	–
CCN(CC)c1ccc(CNc2ccc(Br)cn2)cc1	–	87.9	33.1	–
COc1cc(/C=N/NC(=O)c2ccccc2O)ccc1OCC(=O)Nc1ccccc1	–	–	15	–
Cn1cccc1-c1cc(C(=O)N/N=C/c2ccc(Cl)cc2)[nH]n1	–	–	–	–
CC(C)(C)OC(=O)CN1C(=O)S/C(=C\c2ccc(-c3cccc(C(=O)O)c3)o2)C1=O	–	118	27	–
COc1ccc(-c2cc(C(=O)NN)[nH]n2)cc1OC	–	–	–	–
Cc1cccc(C)c1NC(=O)C(=O)NCc1ccccn1	–	–	–	–
Clc1ccc(CNc2ccc(CNc3ncn[nH]3)cc2)cc1	–	–	–	–
COc1ccc(-c2nc3ccccc3c(=O)o2)cc1OC	–	–	–	–
O=C(OCc1ccc([N+](=O)[O-])cc1)c1ccc2ccccc2n1	–	–	–	–
CCCn1c(SCC(=O)N(C)CC(=O)Nc2ccc(Cl)cc2)n[nH]c1=O	–	·	·	·
CC1=NN(c2ccccc2)C(=O)/C1=C/c1c(O)n(-c2ccc(F)cc2)[nH]c1=O	–	–	24.3	–
